Assay results taken from the supplement of paper PMC6411743.
± gives the standard deviation of the averaged measurements. About 5,400 targets were measured; listed, in parts, are those with the largest changes and a random draw of the rest.

Compound: Nc1nc2c(ncn2[C@@H]2O[C@H](COP(=O)(O)OP(=O)(O)OP(=O)(O)O)[C@@H](O)[C@H]2O)c(=O)[nH]1 [guanosine triphosphate]
Test: NP40-soluble protein abundance relative to vehicle (solubility fold change) (ratio); higher = more soluble protein in presence of GTP
Experimental: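 Solubility proteome profiling in Jurkat crude lysate. Lysate was treated with Mg-GTP (0.1-10 mM) for 10 min at room temperature and 3 min at 37 °C, then solubilised with 0.8% NP40 and benzonase, followed by ultracentrifugation. Proteins were quantified by TMT10 LC-MS/MS; the value is the NP40-soluble abundance relative to the NP40-processed vehicle, from 3 independent experiments.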

UniProt Q8WUX9, sequence (Q8WUX9 whole entry): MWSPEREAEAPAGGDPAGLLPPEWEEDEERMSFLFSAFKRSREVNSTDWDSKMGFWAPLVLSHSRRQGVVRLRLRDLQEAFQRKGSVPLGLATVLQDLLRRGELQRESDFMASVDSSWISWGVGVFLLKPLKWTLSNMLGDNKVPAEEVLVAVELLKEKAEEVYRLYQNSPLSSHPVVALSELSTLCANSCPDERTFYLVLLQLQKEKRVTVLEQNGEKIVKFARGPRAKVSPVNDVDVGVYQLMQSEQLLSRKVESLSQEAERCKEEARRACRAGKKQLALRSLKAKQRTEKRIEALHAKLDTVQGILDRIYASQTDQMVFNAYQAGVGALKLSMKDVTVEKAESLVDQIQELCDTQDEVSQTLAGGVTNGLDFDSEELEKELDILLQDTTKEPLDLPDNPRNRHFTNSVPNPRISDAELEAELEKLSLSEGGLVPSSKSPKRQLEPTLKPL
UniProt Q8TEW0, sequence (Q8TEW0 whole entry, one chain of several): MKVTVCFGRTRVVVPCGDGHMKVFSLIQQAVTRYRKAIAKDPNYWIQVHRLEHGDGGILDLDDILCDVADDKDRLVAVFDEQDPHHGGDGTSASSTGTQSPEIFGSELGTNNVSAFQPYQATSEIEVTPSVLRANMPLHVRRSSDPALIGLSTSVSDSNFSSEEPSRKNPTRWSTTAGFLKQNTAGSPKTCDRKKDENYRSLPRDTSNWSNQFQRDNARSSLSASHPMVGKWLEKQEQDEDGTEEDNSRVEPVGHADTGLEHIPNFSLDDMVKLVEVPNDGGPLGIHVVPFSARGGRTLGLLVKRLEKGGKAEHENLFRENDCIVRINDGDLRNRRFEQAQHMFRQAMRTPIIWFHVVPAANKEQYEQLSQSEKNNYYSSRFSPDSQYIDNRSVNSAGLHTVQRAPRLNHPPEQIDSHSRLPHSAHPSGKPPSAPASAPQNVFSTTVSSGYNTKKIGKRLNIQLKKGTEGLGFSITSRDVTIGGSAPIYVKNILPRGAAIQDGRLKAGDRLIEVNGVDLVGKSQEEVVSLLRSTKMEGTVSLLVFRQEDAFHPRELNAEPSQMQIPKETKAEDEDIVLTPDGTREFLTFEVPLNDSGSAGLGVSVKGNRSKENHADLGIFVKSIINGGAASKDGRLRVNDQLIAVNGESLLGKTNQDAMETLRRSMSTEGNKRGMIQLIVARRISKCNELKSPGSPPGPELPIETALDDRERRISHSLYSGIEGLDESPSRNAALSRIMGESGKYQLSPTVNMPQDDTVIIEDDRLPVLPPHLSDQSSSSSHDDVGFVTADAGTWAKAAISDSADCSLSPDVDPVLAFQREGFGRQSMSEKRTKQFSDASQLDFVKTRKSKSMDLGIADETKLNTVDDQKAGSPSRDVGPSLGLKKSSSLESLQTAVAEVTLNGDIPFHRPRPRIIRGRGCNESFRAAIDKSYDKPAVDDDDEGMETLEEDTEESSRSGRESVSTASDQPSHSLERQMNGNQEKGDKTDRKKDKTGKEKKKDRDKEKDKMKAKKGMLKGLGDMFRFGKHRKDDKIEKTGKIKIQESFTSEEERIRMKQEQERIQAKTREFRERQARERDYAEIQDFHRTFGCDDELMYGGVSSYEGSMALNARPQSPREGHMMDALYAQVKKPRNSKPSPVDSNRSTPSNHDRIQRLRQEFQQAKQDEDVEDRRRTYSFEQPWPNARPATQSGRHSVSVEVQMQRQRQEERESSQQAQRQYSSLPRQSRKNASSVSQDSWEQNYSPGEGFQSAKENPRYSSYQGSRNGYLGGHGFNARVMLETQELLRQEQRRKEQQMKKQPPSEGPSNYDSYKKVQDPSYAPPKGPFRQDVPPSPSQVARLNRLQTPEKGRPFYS
UniProt P61006, sequence (P61006 whole entry): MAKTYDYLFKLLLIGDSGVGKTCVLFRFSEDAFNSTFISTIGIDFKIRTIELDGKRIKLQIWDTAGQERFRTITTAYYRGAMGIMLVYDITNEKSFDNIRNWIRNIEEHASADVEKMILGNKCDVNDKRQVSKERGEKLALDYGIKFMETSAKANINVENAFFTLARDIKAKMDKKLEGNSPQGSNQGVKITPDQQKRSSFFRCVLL
UniProt Q68E01, sequence (Q68E01 whole entry): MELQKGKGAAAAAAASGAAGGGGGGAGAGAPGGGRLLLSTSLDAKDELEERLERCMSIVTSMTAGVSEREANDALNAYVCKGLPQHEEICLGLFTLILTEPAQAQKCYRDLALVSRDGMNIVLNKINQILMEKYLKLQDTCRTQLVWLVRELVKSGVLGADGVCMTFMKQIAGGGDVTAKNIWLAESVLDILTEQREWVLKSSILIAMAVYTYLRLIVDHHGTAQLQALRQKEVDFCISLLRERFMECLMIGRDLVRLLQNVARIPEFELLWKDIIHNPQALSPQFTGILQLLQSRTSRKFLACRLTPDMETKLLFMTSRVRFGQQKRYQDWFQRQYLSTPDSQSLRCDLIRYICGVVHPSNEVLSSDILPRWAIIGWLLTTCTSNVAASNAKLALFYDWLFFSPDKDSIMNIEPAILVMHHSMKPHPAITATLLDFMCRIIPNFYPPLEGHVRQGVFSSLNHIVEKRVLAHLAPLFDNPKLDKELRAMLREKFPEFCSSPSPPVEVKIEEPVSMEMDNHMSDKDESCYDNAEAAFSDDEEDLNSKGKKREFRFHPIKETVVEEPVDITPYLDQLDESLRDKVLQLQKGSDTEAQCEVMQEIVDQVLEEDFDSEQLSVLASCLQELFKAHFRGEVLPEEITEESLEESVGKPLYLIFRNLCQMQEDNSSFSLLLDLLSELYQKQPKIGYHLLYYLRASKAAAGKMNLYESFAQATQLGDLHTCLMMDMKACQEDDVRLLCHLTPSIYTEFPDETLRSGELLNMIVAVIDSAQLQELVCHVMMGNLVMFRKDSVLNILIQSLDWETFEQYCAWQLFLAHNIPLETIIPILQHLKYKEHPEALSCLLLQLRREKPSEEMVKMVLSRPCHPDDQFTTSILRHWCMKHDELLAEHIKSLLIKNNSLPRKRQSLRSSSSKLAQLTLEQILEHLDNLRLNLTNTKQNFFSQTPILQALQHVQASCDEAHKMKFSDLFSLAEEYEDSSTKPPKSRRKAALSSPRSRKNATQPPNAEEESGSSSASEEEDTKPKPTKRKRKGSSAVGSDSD

Target	NP40-soluble protein abundance (concentration: 0.1mM)	NP40-soluble protein abundance (concentration: 0.5mM)	NP40-soluble protein abundance (concentration: 1mM)	NP40-soluble protein abundance (concentration: 2mM)	NP40-soluble protein abundance (concentration: 4mM)	NP40-soluble protein abundance (concentration: 6mM)	NP40-soluble protein abundance (concentration: 8mM)	NP40-soluble protein abundance (concentration: 10mM)
UniProt Q68E01|Q68E01-2	1.01 ± 0.028	1.01 ± 0.026	1.03 ± 0.027	1.03 ± 0.03	1.08 ± 0.026	1.12 ± 0.053	1.11 ± 0.036	1.11 ± 0.021
CHMP7 (UniProt Q8WUX9)	0.945 ± 0.058	0.935 ± 0.087	0.973 ± 0.085	0.92 ± 0.11	0.884 ± 0.074	0.9 ± 0.045	0.912 ± 0.1	0.889 ± 0.084
Q5VWV2|Q8TEW0|Q8TEW0-11|Q8TEW0-2|Q8TEW0-4|Q8TEW0-5|Q8TEW0-8 (UniProt Q8TEW0)	1.02 ± 0.11	1.02 ± 0.084	1.05 ± 0.098	1.07 ± 0.089	1.17 ± 0.14	1.15 ± 0.14	1.2 ± 0.14	1.19 ± 0.1
RAB8A (UniProt P61006)	0.928 ± 0.03	0.95 ± 0.039	0.903 ± 0.041	0.849 ± 0.068	0.812 ± 0.064	0.858 ± 0.085	0.828 ± 0.046	0.81 ± 0.075
UniProt Q13303-2	1.05 ± 0.045	1.06 ± 0.11	0.954 ± 0.086	1 ± 0.14	0.984 ± 0.11	0.973 ± 0.14	0.898 ± 0.024	0.904 ± 0.043
